In the supplement of paper PMC6555819:

Legend:
Test in all cases: PBM binding z-score (relative to random genomic background probes); higher = stronger binding; sequences stand for … in GC…GCGATTGACAGCGTAGAATGAAGG
[1] = system: RARb homodimer (NR concentration 270 nM)
How it was run: (§1)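 Regression normalization was applied to scanned fluorescence from custom Agilent 4×180K protein-binding microarrays. Before scanning, arrays were incubated 1 h with ligand-free nuclear receptor dimers, and binding was detected with antibodies against each partner (one per run). Binding z-scores use the random background probes as reference.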

[2] = system: RARg:RXRa (NR concentration 270 nM, RXRa partner concentration 90 nM)
How it was run: as §1

[3] = system: RARg homodimer (NR concentration 270 nM)
How it was run: as §1

[4] = system: RXRa DBDmut IVT, anti-RXR (DBD mutation: RXRa K156A/R161A, NR concentration 90 nM)
How it was run: as §1

[5] = system: RXRa homodimer (NR concentration 180 nM)
How it was run: as §1

[6] = system: THRa:RXRa (NR concentration 90 nM, RXRa partner concentration 90 nM)
How it was run: as §1

[7] = system: THRa homodimer (NR concentration 90 nM)
How it was run: as §1

[8] = system: VDR homodimer (NR concentration 270 nM)
How it was run: as §1

Row | Sequence | PBM binding z-score [1] | PBM binding z-score [2] | PBM binding z-score [3] | PBM binding z-score [4] | PBM binding z-score [5] | PBM binding z-score [6] | PBM binding z-score [7] | PBM binding z-score [8]
1 | CAAACTAGGTCAAGAGGACAAAGTCCGCTTCCCG | 3.78 | 4.36 | 5.19 | 1.45 | 2.74 | 3 | 1.29 | 0.916
2 | AATACAGGGTCACTAGGCCAGAGGAGGTACGAAT | 3.25 | 5.14 | 5.04 | 2.54 | 5.66 | 3.34 | 1.54 | 2.73
3 | CAACCTAGGTCAAGGTCAAAGTCGGTTTGTGCCA | 5.28 | 6.18 | 6.82 | 2.98 | 6 | 4.3 | 3.92 | 4.12
4 | ATCGAAAGCTCGAGGTGAGTATAGAGAAAGGGAA | -0.503 | 0.0363 | 0.189 | -0.888 | -0.0727 | 0.963 | -0.199 | -0.71
5 | CGTCCAAGGTCATAGGAGATCAGTGAAGACAGAT | 3.65 | 5.88 | 6.14 | 4.11 | 6.2 | 3.82 | 2.46 | 3.14
6 | CCGACTGGGGCAGAAAGATTACCATACCATCCGG | -0.533 | -0.183 | 0.217 | -0.916 | 0.0291 | -0.794 | -0.569 | -0.722
7 | AGAACCAGGGCAATGAGTTGATAGCACGGGTGGC | 0.48 | 0.321 | 0.673 | 0.0529 | 0.352 | 0.225 | -0.251 | 0.986
8 | TCTATTAGTTGATTAGAGCAACCGAAACAGCGGA | -0.716 | 0.0982 | 0.245 | 0.765 | 0.293 | -0.353 | -0.739 | 0.18
9 | GCGACTGGGGCAAAGCAGGTTGCCATAAGGTTGG | 0.156 | 0.0303 | 0.101 | -0.48 | -0.0833 | 1.59 | -0.471 | -0.513
10 | TCGAGGAGGTTAGGGGCATTCAGAATGGCGTCGA | 1.36 | 0.847 | 0.702 | 0.518 | 1.22 | 1.34 | 0.547 | 1.07
11 | ACAGACAAGTGATGAAGGTAACTCAGGCTATCAT | 0.0016 | -0.0454 | 0.277 | -0.483 | 0.153 | 0.639 | -0.0791 | -0.536
12 | TCATATAGGTAATACAGATGAAAGTCGGCATCTA | -0.481 | 0.349 | 0.543 | 1.28 | 1.09 | -0.0206 | -0.254 | 0.0563
13 | GTACCAAGGTGATTAGGTCGTTGATGAGTAGGCG | 1.06 | 0.806 | 0.66 | 0.0245 | 0.805 | 1.49 | 1.03 | 0.631
14 | GCTCGGAGGACAAGGTCATAGCTTTGTCCGTAGA | 3.41 | 4.23 | 3.99 | 1.8 | 4.34 | 3.56 | 2.14 | 2.26
15 | CAGCCTAGGTCAGGCCCAGTATAGGAGGAACGTT | 2.11 | 2.54 | 3.21 | -0.298 | 1.14 | 1.66 | 0.183 | -0.788
16 | TCTCGGAGGACACGAAGGTGAGAGCTTTCCAGAG | 1.24 | 0.731 | 1.55 | 0.225 | 0.152 | 1.48 | 0.357 | -0.501
17 | AGAATGAGGTTAAGATCAGGGGAACAGAATACAT | 1.37 | 2.14 | 1.59 | 1.58 | 2.52 | 2.8 | 1.34 | 0.727
18 | CCGACTGGGGCGTAAGGTTACCATAAGCCAGCCC | 1.23 | 0.788 | 0.295 | -0.36 | 0.979 | 1.92 | 0.973 | -0.426
19 | CGTCCAAGGTCATAGGAGGTCAGGGAAGACAGAT | 5.2 | 6.79 | 7.15 | 3.89 | 6.99 | 5.41 | 3.54 | 4.28
20 | GCGACTGGGGCAAAGAAGGTTACCATAAGGTTGG | 1.92 | 1.19 | 1.02 | -0.00563 | 0.942 | 2.77 | 0.225 | 0.247
21 | TGAATGAGGATAAAGATCAGGGAACGTGGCGTCG | -0.895 | 0.0209 | 0.399 | -0.871 | -0.0726 | 1.33 | 0.0902 | -0.316
22 | TCATATAGCTAATACAGGTGAAAGTCGGCATCTA | -0.00242 | 0.298 | 0.338 | 1.09 | 0.758 | 0.42 | -0.541 | -0.107
23 | ATACCAAGGTGATCGTGAGGGCGTTGATACTAAC | 1.07 | 0.664 | 0.461 | 0.501 | 0.36 | 2.16 | 1.23 | 1.36
24 | ATCTCTATGTAAAAGTTCAGTGAATCCCGAGGAT | 2.26 | 1.61 | 1.8 | 1.05 | 1.11 | 0.505 | 0.00559 | 1.6
25 | ATCTCTAGGTAAAGATATTTCAGTGAATGCAAAT | -0.275 | 0.202 | 0.289 | -0.0383 | 0.125 | 0.524 | 0.252 | -0.0481
26 | AGCGAAAGGTCGACGAGGTGAGTATACACCGTTT | 2.99 | 4.23 | 4.03 | 0.801 | 4.4 | 3.75 | 0.716 | 0.753
27 | CGTCCAGGGTCAGCAGGTCAGTGAAAGCGACGTG | 4.51 | 6.01 | 5.75 | 1.59 | 5.4 | 3.61 | 1.32 | 1.25
28 | CGAACTAGGTCATCCAGGACAGTGAGTACATTGA | 3.03 | 4.04 | 5.08 | 2.58 | 3.02 | 3.65 | 2.14 | 4.1
